Data from PubChem BioAssay (NCI).
Compounds without any hit were thinned out: in the full panel of roughly 83,000, 20% have a hit.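 96-well plates, one dose, 48 hours. Percent growth reported; active if below 10.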 The source made the active and inactive calls.

What was measured:
Experiment in all cases: NCI-60 one-dose screen, 48 h (100 = growth as untreated, 0 = no growth, -100 = all killed)
Details in all cases: 10 µM unless noted
SR leukemia = system: SR leukemia
RPMI-8226 leukemia = system: RPMI-8226 leukemia
OVCAR-8 ovarian = system: OVCAR-8 ovarian
OVCAR-5 ovarian = system: OVCAR-5 ovarian
OVCAR-4 ovarian = system: OVCAR-4 ovarian
SK-OV-3 ovarian = system: SK-OV-3 ovarian
IGROV1 ovarian = system: IGROV1 ovarian
OVCAR-3 ovarian = system: OVCAR-3 ovarian
NCI/ADR-RES ovarian = system: NCI/ADR-RES ovarian
T-47D breast = system: T-47D breast
BT-549 breast = system: BT-549 breast
MDA-MB-435 melanoma = system: MDA-MB-435 melanoma
MCF7 breast = system: MCF7 breast
HCT-116 colon = system: HCT-116 colon
HCC-2998 colon = system: HCC-2998 colon
KM12 colon = system: KM12 colon
MDA-MB-468 breast = system: MDA-MB-468 breast
HS 578T breast = system: HS 578T breast
SW-620 colon = system: SW-620 colon

Measured: growth

COc1ccc(-c2cc(C(=O)NCc3ccccc3)nn2-c2ccc(S(C)(=O)=O)cc2)cc1OC
inactive: SR leukemia 82.3% | RPMI-8226 leukemia 86.9% | OVCAR-8 ovarian 100% | OVCAR-5 ovarian 102% | OVCAR-4 ovarian 94.3% | SK-OV-3 ovarian 105% | IGROV1 ovarian 122% | OVCAR-3 ovarian 115% | NCI/ADR-RES ovarian 107% | T-47D breast 91.1% | BT-549 breast 104% | MDA-MB-435 melanoma 105% | MCF7 breast 95.2% | HCT-116 colon 102% | HCC-2998 colon 117% | KM12 colon 102% | MDA-MB-468 breast 100%

N#Cc1c(-c2cccnc2)cc(-c2ccc3ccccc3c2)[nH]c1=O
inactive: SR leukemia 73.7% | RPMI-8226 leukemia 51.5% | OVCAR-8 ovarian 78% | OVCAR-5 ovarian 106% | OVCAR-4 ovarian 64.6% | SK-OV-3 ovarian 112% | IGROV1 ovarian 97.6% | OVCAR-3 ovarian 102% | NCI/ADR-RES ovarian 75.3% | T-47D breast 93% | BT-549 breast 57.6% | MDA-MB-435 melanoma 99.4% | MCF7 breast 60.5% | HCT-116 colon 80% | HCC-2998 colon 96.4% | KM12 colon 92.9% | MDA-MB-468 breast 94.1%

Cc1cc(C)cc(C(=O)Nc2cccc(-c3cn(-c4ccc(S(N)(=O)=O)cc4)nn3)c2)c1
inactive: SR leukemia 51.6% | RPMI-8226 leukemia 89.8% | OVCAR-8 ovarian 18.7% | OVCAR-5 ovarian 81.5% | OVCAR-4 ovarian 42.1% | IGROV1 ovarian 15.4% | OVCAR-3 ovarian 87.4% | NCI/ADR-RES ovarian 55.9% | T-47D breast 35% | BT-549 breast 67.8% | MDA-MB-435 melanoma 85.9% | MCF7 breast 31.5% | HCT-116 colon 39.8% | KM12 colon 36.1% | MDA-MB-468 breast 41%
active: SK-OV-3 ovarian 9.56%

Cc1ccc2c(N)c(C(=O)Nc3ccc(OC(F)(F)F)cc3)sc2n1
inactive: SR leukemia 56.5% | RPMI-8226 leukemia 46.9% | OVCAR-8 ovarian 76.2% | OVCAR-5 ovarian 84.5% | OVCAR-4 ovarian 52.1% | SK-OV-3 ovarian 68.2% | IGROV1 ovarian 61.5% | OVCAR-3 ovarian 83% | NCI/ADR-RES ovarian 52.4% | T-47D breast 27.3% | BT-549 breast 86.8% | MDA-MB-435 melanoma 68.9% | MCF7 breast 39.4% | HCT-116 colon 58.8% | HCC-2998 colon 90.9% | KM12 colon 66.5% | MDA-MB-468 breast 15.9%

CCCSc1nc(Nc2ccc(S(N)(=O)=O)cc2)c(C#N)c(-c2cc(OC)c(OC)c(OC)c2)n1
active: SR leukemia 6.66% | RPMI-8226 leukemia 3.5% | T-47D breast -11.4%
inactive: OVCAR-8 ovarian 10.2% | OVCAR-5 ovarian 58.5% | OVCAR-4 ovarian 27.5% | IGROV1 ovarian 34.9% | OVCAR-3 ovarian 24.6% | HS 578T breast 30.7% | NCI/ADR-RES ovarian 15.1% | BT-549 breast 16.5% | MDA-MB-435 melanoma 23% | SW-620 colon 30% | HCT-116 colon 11.4% | HCC-2998 colon 43.6% | KM12 colon 12.7% | MDA-MB-468 breast 30.5%

CC(=O)OC[C@@]1(C)C2CC[C@]3(C)C(CC=C4C5CC(C)(C)CC[C@]5(C(=O)Nc5cccc(C)c5)CC[C@]43C)[C@@]2(C)C[C@@H](OC(C)=O)[C@@H]1OC(C)=O (stereo not given in full)
active: MDA-MB-468 breast 1.92%
inactive: SR leukemia 30% | RPMI-8226 leukemia 15.9% | OVCAR-8 ovarian 39.7% | OVCAR-5 ovarian 81.2% | OVCAR-4 ovarian 38.6% | IGROV1 ovarian 61.8% | OVCAR-3 ovarian 47.5% | HS 578T breast 77% | NCI/ADR-RES ovarian 36.2% | T-47D breast 24.3% | BT-549 breast 47.4% | MDA-MB-435 melanoma 48.2% | SW-620 colon 40.5% | MCF7 breast 24.9% | HCT-116 colon 21.8% | HCC-2998 colon 49% | KM12 colon 48.7%

N#Cc1c(-c2ccccc2Cl)cc(-c2ccc3ccccc3c2)[nH]c1=O
inactive: SR leukemia 48.9% | RPMI-8226 leukemia 61.5% | OVCAR-8 ovarian 12.2% | OVCAR-5 ovarian 44.1% | SK-OV-3 ovarian 52.1% | IGROV1 ovarian 48.2% | NCI/ADR-RES ovarian 13.4% | MDA-MB-435 melanoma 61.7% | MCF7 breast 44.4% | HCT-116 colon 17.9% | HCC-2998 colon 49.1% | KM12 colon 74.4%
active: OVCAR-4 ovarian -46% | OVCAR-3 ovarian -7.55% | T-47D breast -21.3% | BT-549 breast 3.43% | MDA-MB-468 breast 5.01%

CC(C)c1sc(NC(=O)c2cc(NC(=O)c3cc(NC(=O)c4nccn4C)cn3C)cn2C)nc1C(=O)NCCCN(C)C
inactive: SR leukemia 17.5% | RPMI-8226 leukemia 104% | OVCAR-8 ovarian 81.2% | OVCAR-5 ovarian 105% | OVCAR-4 ovarian 75.3% | IGROV1 ovarian 82.5% | OVCAR-3 ovarian 70.9% | HS 578T breast 90.3% | NCI/ADR-RES ovarian 111% | T-47D breast 75.8% | BT-549 breast 57.7% | MDA-MB-435 melanoma 70.9% | SW-620 colon 66.6% | MCF7 breast 69.7% | HCT-116 colon 44.2% | HCC-2998 colon 84.3% | KM12 colon 111% | MDA-MB-468 breast 65.3%

O=C(COc1ccc(NC(=O)Nc2ccc(Cl)c(Cl)c2)cc1)N=Nc1c(O)[nH]c2ccc(Cl)cc12
inactive: NCI/ADR-RES ovarian 85.2%
active: SR leukemia 3.93% | RPMI-8226 leukemia 6.94% | OVCAR-8 ovarian -48.4% | OVCAR-5 ovarian -28% | OVCAR-4 ovarian -16.6% | IGROV1 ovarian -48.6% | OVCAR-3 ovarian -81.7% | HS 578T breast -13.7% | T-47D breast -13% | BT-549 breast -71.7% | MDA-MB-435 melanoma -61.4% | SW-620 colon -46.9% | MCF7 breast 3.54% | HCT-116 colon -53.5% | HCC-2998 colon -51.4% | KM12 colon -87.9% | MDA-MB-468 breast -51%

COc1ccc(C(=O)/C=C/c2ccc(OC)c(OCc3ccccc3)c2)cc1OC
active: RPMI-8226 leukemia 7.98% | OVCAR-8 ovarian -7.56% | NCI/ADR-RES ovarian -4.74% | BT-549 breast -15.5% | SW-620 colon 9.63% | MCF7 breast 7.12% | KM12 colon 8.98% | MDA-MB-468 breast 1.46%
inactive: SR leukemia 14.4% | OVCAR-5 ovarian 31.4% | OVCAR-4 ovarian 30.1% | IGROV1 ovarian 22.2% | OVCAR-3 ovarian 16.3% | HS 578T breast 18.7% | T-47D breast 15.7% | MDA-MB-435 melanoma 22.7% | HCT-116 colon 10.7% | HCC-2998 colon 12.6%

O=c1c2ccccc2nc(-c2ccccc2)n1/N=C/c1ccc2ccccc2c1
inactive: SR leukemia 11.5% | RPMI-8226 leukemia 39% | OVCAR-8 ovarian 50.6% | OVCAR-5 ovarian 69.4% | OVCAR-4 ovarian 85.8% | SK-OV-3 ovarian 68.5% | IGROV1 ovarian 55.6% | OVCAR-3 ovarian 67.4% | NCI/ADR-RES ovarian 53.5% | T-47D breast 56.4% | BT-549 breast 51.8% | MDA-MB-435 melanoma 55% | MCF7 breast 34.2% | HCT-116 colon 22.1% | KM12 colon 45% | MDA-MB-468 breast 67.2%

Cn1cc(-c2nnc(N)nc2-c2c[nH]c3ccc(F)cc23)c2cccnc21
active: MDA-MB-435 melanoma -21.8%
inactive: SR leukemia 25.5% | RPMI-8226 leukemia 49.1% | OVCAR-8 ovarian 49.3% | OVCAR-5 ovarian 83.3% | OVCAR-4 ovarian 77.6% | IGROV1 ovarian 40.7% | OVCAR-3 ovarian 25.3% | HS 578T breast 42% | NCI/ADR-RES ovarian 72.9% | T-47D breast 40.7% | BT-549 breast 34% | SW-620 colon 19.3% | MCF7 breast 23.6% | HCT-116 colon 15.1% | HCC-2998 colon 65.8% | KM12 colon 22.3% | MDA-MB-468 breast 39.1%

O=C(/C=C/c1cccc(OCc2ccccc2)c1)c1nc2ccccc2[nH]1
active: SR leukemia -33.3% | RPMI-8226 leukemia -52% | BT-549 breast 8.5% | MCF7 breast 3.28% | HCT-116 colon -36.1% | HCC-2998 colon -5.62% | KM12 colon 4.96% | MDA-MB-468 breast -40.1%
inactive: OVCAR-8 ovarian 58% | OVCAR-5 ovarian 105% | OVCAR-4 ovarian 59.4% | SK-OV-3 ovarian 87.8% | IGROV1 ovarian 60.3% | OVCAR-3 ovarian 38.3% | NCI/ADR-RES ovarian 64.5% | T-47D breast 13.7% | MDA-MB-435 melanoma 72%

CCCCOc1ccc(NC(=O)c2sc3nc(C)ccc3c2N)cc1
active: OVCAR-8 ovarian 5.4% | OVCAR-4 ovarian 1.32% | SK-OV-3 ovarian -15.9% | NCI/ADR-RES ovarian -39.3% | BT-549 breast -11.6% | HCT-116 colon -67.4% | MDA-MB-468 breast -48.4%
inactive: SR leukemia 19.1% | RPMI-8226 leukemia 32.4% | OVCAR-5 ovarian 20.1% | IGROV1 ovarian 17.7% | OVCAR-3 ovarian 15.5% | T-47D breast 15% | MDA-MB-435 melanoma 39.7% | MCF7 breast 18.1% | KM12 colon 26.2%

CC1=C(C(=O)OCc2ccccc2)C(c2c(O)cc(O)cc2O)n2c(nc3ccccc32)N1 (stereo not given)
inactive: SR leukemia 18.5% | RPMI-8226 leukemia 81.9% | OVCAR-8 ovarian 77.9% | OVCAR-5 ovarian 73.6% | OVCAR-4 ovarian 84% | SK-OV-3 ovarian 44.4% | IGROV1 ovarian 51% | OVCAR-3 ovarian 33.6% | NCI/ADR-RES ovarian 31% | T-47D breast 62.6% | BT-549 breast 55% | MCF7 breast 25% | HCT-116 colon 26.1% | HCC-2998 colon 86.4% | KM12 colon 46.3%
active: MDA-MB-435 melanoma 1.29% | MDA-MB-468 breast -27.4%

COc1cc(C2CC(c3cc(OC)c(OC)c(OC)c3)=NN2C(C)=O)ccc1OCc1ccc(F)cc1 (stereo not given)
inactive: SR leukemia 39.7% | RPMI-8226 leukemia 36.6% | OVCAR-8 ovarian 61.9% | OVCAR-5 ovarian 57.8% | OVCAR-4 ovarian 42.1% | IGROV1 ovarian 45.8% | OVCAR-3 ovarian 70.3% | HS 578T breast 58.8% | NCI/ADR-RES ovarian 60.6% | T-47D breast 24.8% | BT-549 breast 44.9% | MDA-MB-435 melanoma 62.5% | SW-620 colon 58.5% | MCF7 breast 34.7% | HCT-116 colon 31.5% | HCC-2998 colon 86% | KM12 colon 57.1% | MDA-MB-468 breast 47.1%
